Most compounds without a hit are left out; they make up all but 5.2% or so of the library.
ALR inh = human ALR oxidase inhibition via reduced H2O2 | inhibition, % (test concentration not listed) | actives 3.8% (n = 290,000) | purified ALR, DTT oxidation, H2O2 HRP-luminol luminescence;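 active = mean replicate inhibition above about 79%, with every replicate also reaching it, limit read from the data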
CR mimetic SO = caloric restriction mimetics inhibiting age-related superoxide in yeast | S. cerevisiae aged cells, superoxide DHE fluorescence; active compounds read low | superoxide response (% of plate mean), % at 10 µM | actives 0.18% (n = 330,000) | AID 2690;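 active = superoxide response under a set limit, about three screen SD below normal, cut at about 65% in these data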;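 note: yeast aged for seven days with compound at 30 °C before DHE staining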
CendR NRP1 mod = alters CendR peptide binding to human NRP-1; actives 0.85% (n = 360,000); inhibition, % at 25 µM; FAM-RPARPAR peptide binding to NRP-1, fluorescence polarization; AID 602438;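 active = inhibition or corrected inhibition above about 18%, plus a signal ratio from 0.5 to 1.5, limit read from the data, passing the limit was not always enough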
A3A deaminase = inhibitors of human APOBEC3A DNA deaminase; P31941; AID 493011; recombinant A3A, FAM/TAMRA ssDNA deamination fluorescence; inhibition, % at 20 µM; actives 0.41% (n = 330,000);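 active = at least 40% inhibition at 20 µM here, with at most 30% in a related deaminase screen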
PfM18AAP inh = PfM18AAP enzyme inhibition. recombinant PfM18AAP, H-Glu-NHMec fluorogenic cleavage. inhibition, % at 7.35 µM. actives 1.2% (n = 290,000). AID 1822;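 active = inhibition above the campaign mean inhibition over all tested compounds plus 3 SD, cut at about 28% in these data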
APOBEC3G inh = inhibitors of human APOBEC3G DNA deaminase; Q9HC16; recombinant A3G, ssDNA deamination FAM/TAMRA fluorescence; inhibition, % at 20 µM; actives 0.28% (n = 330,000);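 active = inhibition of at least 40% at 20 µM, with no more than 30% in the related APOBEC3A deaminase screen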
A number is an active result; 0 = inactive; - = no result shown.

SMILES	ALR inh	CR mimetic SO	CendR NRP1 mod	A3A deaminase	PfM18AAP inh	APOBEC3G inh
Cc1nc(N/N=C/c2ccccn2)sc1C	97	0	-	-	0	-
CCN(C(=O)CN1CCN(c2ccccc2O)CC1)c1c(N)n(Cc2ccccc2)c(=O)[nH]c1=O	98	0	0	0	28	0
O=C1CC(=O)N(c2ccccc2)c2ccccc21	0	0	0	0	0	0
O=C(Cc1ccsc1)Nc1ccc2c(c1)OCO2	0	0	0	0	-	0
c1ccc(-c2nc3cc4ccccc4cc3[nH]2)nc1	0	0	0	0	0	0
Cc1ccc(S(=O)(=O)/N=C2/NC(=O)/C(=C/c3cc([N+](=O)[O-])ccc3O)S2)cc1	0	0	0	0	30.5	0
Cc1ccc(-c2c[n+](Cc3ccc(Cl)cc3)c3n2CCC3)cc1	0	0	0	0	0	0
COc1cccc(/C=N/NC(=O)C(C)n2nc(C)c([N+](=O)[O-])c2C)c1O (stereo not given)	0	0	0	0	0	0
COCC(=O)N1CCC(Oc2ccc(C(=O)NC3CCOC(C)(C)C3)cc2)CC1 (stereo not given)	0	0	0	0	0	0
Cc1nn(-c2ccc(Cl)c(Cl)c2)c(C)c1C(=O)O	0	0	0	0	0	0
Cc1c(CC(=O)N2CCN(C(=O)C3COc4ccccc4O3)CC2)c(=O)oc2cc(O)ccc12 (stereo not given)	0	0	72	0	0	0
O=[N+]([O-])c1ccc(/C=C2\CCC(C3=CCCC3)=C2N2CCOCC2)cc1	97	0	0	0	0	0
CC(C)c1ccc(C2c3[nH]c4ccccc4c3C[C@H]3C(=O)N(c4ccccc4C(=O)N4CCC(C(=O)O)CC4)C(=O)N23)cc1 (stereo not given in full)	98.0	0	0	0	0	0
Cc1cccc(/C=N/c2sc3c(c2C(=O)OC(C)(C)C)CCN(C)C3)c1O	0	0	31	0	0	0
COc1ccc(-c2cnn(-c3ccccc3)c2N)cc1OC	90	0	0	0	0	0
CCN(CC)CCCn1c(=S)[nH]c2cc(Cl)ccc2c1=O	0	0	0	0	0	0
Fc1ccc(-c2n[nH]c(=S)n2CC2CCCO2)cc1 (stereo not given)	0	0	0	0	0	0
NC(=O)Cn1cc(/C=N\NS(=O)(=O)c2ccc(Cl)cc2)c2ccccc21	0	0	0	0	0	0
CC(C)CN(C(=O)COC(=O)C1c2ccccc2Oc2ccccc21)C1CCS(=O)(=O)C1 (stereo not given)	0	0	24	0	0	0
COc1cc(OC)cc(-c2cn[nH]c2N)c1	99	0	0	0	0	0
COc1ccc(C)cc1NC(=O)CNC(=O)c1sc2ccccc2c1Cl	0	0	0	0	-	0
Cc1[nH]n(C(N)=S)c(=O)c1N=Nc1cccc([N+](=O)[O-])c1C	97.9	0	0	0	0	0
CC1=NN(c2ccccc2)C(=O)C1/C=C1\NC(=S)NC1=O (stereo not given)	88.8	0	0	0	0	0
COc1ccc(/C=N/Nc2snc(SC)c2C#N)cc1OC	0	0	0	0	0	0
C#CCn1c(=NC(=O)CSC(C)=O)sc2cc(F)ccc21	97	0	0	0	0	0
SMILES	ALR inh	CR mimetic SO	CendR NRP1 mod	A3A deaminase	PfM18AAP inh	APOBEC3G inh
COc1ccc(NC(=S)N2CCC(N(C)CCN3CCOCC3)CC2)cc1Cl	0	0	0	0	0	0
COc1ccc(CN2C(=O)C(=O)N(CC(N)=O)C2=O)cc1	0	0	0	0	0	0
O=C1CN(C(=O)COC(=O)CCC(=O)c2ccc3c(c2)OCCO3)c2ccccc2N1	0	0	0	0	0	0
O=C(O)c1ccccc1C(=O)Nc1ccc(-c2csc(-c3ccccc3)n2)cc1	98.6	0	0	-	0	-
Cc1ccc(-c2nc(CSCC(=O)NCCN3CCN(Cc4ccccc4)CC3)c(C)o2)cc1	99	0	0	0	0	0
COc1cccc(C=Cc2nccc3ccccc23)c1OC	-	-	25	-	-	-
COc1cc(NS(=O)(=O)c2ccc(NC(=O)COc3ccccc3C)cc2)nc(OC)n1	99	0	0	0	0	0
CCC(C)(C)C(=O)Nc1ccc(C(N)=O)cc1	0	0	0	0	0	0
Cn1c(=O)c2c(nc(-c3ccccc3)n2C)n(Cc2ccccc2)c1=O	0	0	0	0	0	0
COc1ccccc1NC(=S)N(CCN1CCOCC1)Cc1ccccc1F	0	0	0	0	0	0
O=C(CSc1nnc(-c2cccnc2)n1-c1ccc(F)cc1)NCc1ccc2c(c1)OCO2	0	0	0	0	0	0
Cc1ccc(C(=O)c2coc3cc([N+](=O)[O-])c(O)c([N+](=O)[O-])c23)cc1	0	0	0	0	33.4	0
CC(C)(C)c1cc(CCC(=O)NNC(=S)NC(=O)c2ccccc2)cc(C(C)(C)C)c1O	0	0	0	0	28.7	0
CCn1c(=O)cc(SCC(=O)N2CCCCC2)c2ccccc21	0	0	22	0	0	0
CN1C(=O)[C@H]2[C@@H](/C=C/c3ccccc3)N3C(=O)CN(Cc4ccccn4)C(=O)[C@@]3(Cc3ccccc3)[C@H]2C1=O	0	0	29	0	-	0
CCN1CCN(C(=O)CSc2cc(=O)n(CC)c3ccccc23)CC1	-	0	0	0	0	0
CC(C)CC(C(=O)OCC(=O)Nc1cccc(Cl)c1)N1C(=O)C2CC=CCC2C1=O (stereo not given)	0	0	0	0	0	0
CCOc1cc(C(=S)N2CCCCC2)ccc1OS(=O)(=O)c1ccc(Cl)cc1	0	0	0	0	0	0
CN1CCN(C2=C(Cl)C(=O)c3ccccc3C2=O)CC1	-	-	36	-	-	-
N#C/C(C(=O)Nc1ccc(Cl)cc1)=C(/S)Nc1ccccc1	0	0	0	0	57	0
O=C(c1c[nH]c(C(=O)C(Cl)(Cl)Cl)c1)c1ccc(F)cc1Cl	0	0	0	0	0	0
CSc1nc(O)c(C(c2ccc(C)cc2)c2c(O)nc(SC)[nH]c2=O)c(=O)[nH]1	89	0	0	0	0	0
COc1cccc(OC)c1C(=O)Nc1ccc(CN2CCCCC2)cc1	-	0	0	0	0	0
O=C(CCCC1=NS(=O)(=O)c2ccccc2N1)N1CCN(c2ccc(Cl)cc2)CC1	95.9	0	0	0	0	0
COc1ccc(-c2cn[nH]c2N)cc1OC	99	0	0	0	0	0
Cc1cc(C)c(C#N)c(SCC(=O)Nc2ccc(S(=O)(=O)Nc3onc(C)c3C)cc2)n1	96.2	0	0	0	0	0
CCN(CC)c1ccc2c(c1)oc(=O)c1c(Cl)cc(=O)oc12	97	0	0	0	0	0
